Measurements published in PubChem BioAssay (NCI).
The panel holds about 79,000 compounds, 15% with a hit somewhere; the sample as a whole holds those more often. Calls of active or inactive are those of the source. No stated cut-off is given here; in the data, active means growth inhibition above about 70%; inactive means the rest. Where a SMILES comes first, the peptide text is derived from it. Bridges are numbered along the chain shown (N, C = ends).

Experiments:
[1] = NCI Yeast Anticancer Drug Screen. Data for the rad50 strain (AID 155);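 further: 0% = growth of vehicle-only cultures of the same strain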; conditions: S. cerevisiae rad50 strain growth inhibition; at 50.0 µM; stronger effect = higher value
Summary of the method: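 Relative growth inhibition (compound vs vehicle) was measured in yeast with a defined repair-gene alteration.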

[2] = NCI Yeast Anticancer Drug Screen. Data for the mec2-1 strain (AID 157); conditions: S. cerevisiae mec2-1 strain, at 50.0 µM, stronger effect = higher value
Summary of the method: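 Each compound was tested on mec2-1 yeast, a strain altered in DNA damage repair or cell cycle control. Growth inhibition is reported relative to vehicle.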

[3] = NCI Yeast Anticancer Drug Screen. Data for the sgs1 mgt1 strain (AID 161);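 further: 0% = growth of cultures given vehicle only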; conditions: S. cerevisiae sgs1 mgt1 strain, at 50.0 µM, stronger effect = higher value
Summary of the method: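 Genetically altered yeast, compound exposure, growth inhibition relative to vehicle.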

[4] = NCI Yeast Anticancer Drug Screen. Data for the cln2 rad14 strain (AID 165);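 further: 0% = growth equal to vehicle treated cultures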; conditions: S. cerevisiae cln2 rad14 strain, at 50.0 µM, stronger effect = higher value
Summary of the method: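 Test compounds were added to cln2 rad14 yeast cultures; inhibition of growth was then determined by comparison with vehicle treatment.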

[5] = NCI Yeast Anticancer Drug Screen. Data for the bub3 strain (AID 167); conditions: S. cerevisiae bub3 mutant strain, at 50.0 µM, stronger effect = higher value
Summary of the method: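 Screening used yeast with an engineered genetic alteration affecting cell cycle control. Compound-exposed cultures were compared with vehicle cultures, and reduced growth was taken as inhibition.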

[6] = NCI Yeast Anticancer Drug Screen. Data for the mlh1 rad18 strain (AID 175); conditions: S. cerevisiae mlh1 rad18 strain growth inhibition; at 50.0 µM; stronger effect = higher value
Summary of the method: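 Inhibition values reflect reduced growth of mutant yeast versus vehicle-treated controls following compound exposure; the mutations affect DNA damage repair.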

Measured: growth inhibition

CC(C)(C)CC(C)(C)c1ccc(OCCOc2ccc(C(=O)Nc3ccc([N+](=O)[O-])cc3)cc2)cc1
inactive: [1] 49.9% | [2] -0.3% | [3] 42.5% | [4] 6% | [5] -5.65% | [6] 22.9%

COc1ccc(Cc2coc3ccccc3c2=O)cc1
inactive: [1] 13.1% | [2] 7.35% | [3] 13.7% | [4] 4.85% | [5] 25.2% | [6] 9.4%

Cc1ccc(S(=O)(=O)OCC2CCC(COS(=O)(=O)c3ccc(C)cc3)O2)cc1 (stereo unspecified)
inactive: [1] -4.9% | [2] -14.4% | [3] -4.85% | [4] 10.7% | [5] -0.35% | [6] -6.9%

COC(=O)C1CCC(=O)NCCCCC(NC(=O)C(N)CC(=O)O)C(=O)N1 (stereo not drawn) (H-Asp-Lys-Glu-OMe; lactam 2-3; configuration not given here)
inactive: [1] 5.4% | [2] 4% | [3] 11.3% | [4] -1.9% | [5] 15.1% | [6] -27.9%

O=[N+]([O-])c1ccc(N/N=C\C2C=CCCC2)c([N+](=O)[O-])c1 (stereo unspecified)
inactive: [1] -13.2% | [2] -0.1% | [3] -5.65% | [4] -31.8% | [5] -1.05% | [6] -19.9%

CCN(CC)c1nc(N(CC)CC)nc(N(CC)CC)n1
inactive: [1] -1% | [2] 14.8% | [3] 2.75% | [4] -30.6% | [5] 13.8% | [6] 0.2%

COc1ccc(C2=CCCCc3cc(O)c(OC)cc32)cc1
active: [1] 93.9% | [2] 96.7% | [3] 97.2% | [4] 79.8% | [5] 98.1% | [6] 97.2%

CO[C@@H]1C[C@H]2[C@@H]3CC[C@H]([C@H](C)COC(C)=O)[C@@]3(C)CC[C@@H]2[C@@]2(C)CC[C@H]3C[C@]312
inactive: [1] -4.65% | [2] 5.8% | [3] 1.55% | [4] -9.65% | [5] -1.6% | [6] 5.4%

COc1ccc2c(=O)cc[nH]c2c1OC
inactive: [1] -13.9% | [2] -16.4% | [3] -8.2% | [4] -23.9% | [5] 9.1% | [6] 4.85%

CSc1nc2ccc(N=Cc3ccccc3O)cc2s1
inactive: [1] -25.5% | [2] -8.25% | [3] -5.7% | [4] -12.6% | [5] 17.7% | [6] -13.4%

O=C1/C(=C\c2ccccc2)Cc2cc3c(cc21)OCO3
inactive: [1] 6.1% | [2] 1.85% | [3] -3.55% | [4] -15.9% | [5] 8.95% | [6] -6.45%

CC1(C)COC(=O)/C1=C/C#N
inactive: [1] 5.1% | [2] 2.6% | [3] -1.5% | [4] -38.5% | [5] -12.4% | [6] 12.3%

CCCCOC(=O)NC(C)=O
inactive: [1] -14.1% | [2] -18.9% | [3] -15.2% | [4] -11.6% | [5] -1.55% | [6] -16.1%

N#C/C(=C\c1ccc(F)cc1)C(=O)O
inactive: [1] 13.2% | [2] 0.8% | [3] -7.9% | [4] 4.2% | [5] 8.5% | [6] 18.4%

S=C(NCN1CCOCC1)NCN1CCOCC1
inactive: [1] -14.8% | [2] 5.75% | [3] -5.2% | [4] -2.7% | [5] 2.05% | [6] -16%

CNC(=O)NC(C)(C)CCCCC(C)(C)NC(=O)NC
inactive: [1] 0.5% | [2] 17.3% | [3] 28.3% | [4] -16.9% | [5] -4.65% | [6] 19.8%

C/C(=N\NC(=O)/C(C#N)=C\c1ccc(N(CCC#N)CCC#N)cc1)c1ccccc1
inactive: [1] 0.2% | [2] -14.2% | [3] -20.5% | [4] -6.9% | [5] -7.4% | [6] -1.95%

Brc1ccccc1-c1nnc(-c2cccc3ccccc23)o1
inactive: [1] -20.9% | [2] -59.9% | [3] -15.3% | [4] -10.8% | [5] -26.6% | [6] -23.2%

COC(=O)N1CCc2c(nc(N(C)CCO)[nH]c2=O)C1
inactive: [1] -0.55% | [2] -20.5% | [3] -47.2% | [4] -3.8% | [5] -30.1% | [6] -30.6%

CC1OC(CC(=O)O)CC2=C1C(=O)c1c(O)cccc1C2=O (stereo unspecified)
inactive: [1] -6.3% | [2] -8.3% | [3] 17.2% | [4] 0.6% | [5] -14.2% | [6] 10.2%

CN(C)c1ccc(/C=C2N=C(/C=C\c3ccccc3)OC\2=O)cc1
inactive: [1] -5.5% | [2] 4.75% | [3] -6.05% | [4] 0.25% | [5] 7.55% | [6] 9.45%
